Several values for one entry are separate records, joined by “and”; a condition that tells them apart may be missing. Equal entries are not always repeated. Activity calls are given as the source filed them. The calls were made as follows: active = hit-call score of the fitted dose curve at least 0.9, where 1 is the maximum; inactive = score below 0.9.

The nature of assay [1]: ATG_ISRE_CIS: Attagene CIS-FACTORIAL HepG2 Assay for human Interferon Regulatory Factor 1 (IRF1) binding to an Interferon-Stimulated Response Element (ISRE) (AID 2282948). The conditions noted are these: HepG2 ISRE cis-reporter (Attagene), mRNA transcription readout; actives raise or lower the signal. The procedure, abridged:
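Endogenous transcription factor activity read as reporter transcript abundance via RT-PCR and capillary electrophoresis. HepG2 cells transiently transfected, 24 h chemical exposure. Gain or loss fitted against DMSO baseline.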

Assay [2] can be described thus: ATG_M_32_CIS: Attagene CIS-FACTORIAL HepG2 Assay for M32 Transcription Factor (Internal Marker) (AID 2282949).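 Also: background control marker of the multiplexed CIS panel rather than a real target.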 The conditions noted are these: HepG2 Attagene cis-factorial M32 reporter, mRNA; actives raise or lower the signal. The method in brief: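 HepG2 human liver cells transiently transfected with cis-promoter-driven multiple reporter transcription units, dosed 24 h. Reporter mRNA quantified by RT-PCR, FAM-labelled primer extension, HpaI digest and capillary electrophoresis; bidirectional fit versus DMSO baseline.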

The nature of assay [3]: ATG_M_06_CIS: Attagene CIS-FACTORIAL HepG2 Assay for M06 Transcription Factor (Internal Marker) (AID 2282950). The conditions noted are these: HepG2 Attagene CIS-FACTORIAL M06 internal marker reporter; actives raise or lower the signal. The procedure, abridged:
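Measured 24 h post-dosing in transiently transfected HepG2 cells, this internal-marker endpoint reports reporter mRNA via RT-PCR with fluorescent primer extension and capillary electrophoresis. DMSO served as negative control and baseline for bidirectional fitting.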

Assay [4] has as its target Hypoxia-inducible factor 1-alpha (Homo sapiens) (UniProt Q16665). Nature of the assay: ATG_HIF1a_CIS: Attagene CIS-FACTORIAL HepG2 Assay for human Hypoxia Inducible Factor 1 (HIF1A) (AID 2282951). The conditions noted are these: HepG2 Attagene cis-factorial HIF1a reporter transcription; actives raise or lower the signal. The method in brief:
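Dosed 24 h, transfected HepG2 cells yielded total RNA whose reporter transcripts were RT-PCR-amplified and sized by capillary electrophoresis using fluorescent labelling; DMSO defined baseline, with gain and loss of signal both fitted.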

The target in assay [5] is Hepatocyte nuclear factor 6 (Homo sapiens) (UniProt Q9UBC0). Nature of the assay: ATG_HNF6_CIS: Attagene CIS-FACTORIAL HepG2 Assay for human Hepatocyte Nuclear Factor 6 (HNF6) (AID 2282952). The conditions noted are these: HepG2 Attagene cis-factorial HNF6 reporter transcription; actives raise or lower the signal. The method in brief:
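Endogenous transcription factor activity in human HepG2 liver cells was captured through cis-regulated reporter constructs. After 24 h treatment, reporter mRNA was measured by RT-PCR with capillary electrophoresis, and activity was fitted in both directions relative to DMSO.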

The target in assay [6] is Heat shock factor protein 1 (Homo sapiens) (UniProt Q00613). Nature of the assay: ATG_HSE_CIS: Attagene CIS-FACTORIAL HepG2 Assay for human Heat Shock Transcription Factor 1 (HSE) (AID 2282953). The conditions noted are these: HepG2 HSE cis-reporter, Attagene RNA transcription; actives raise or lower the signal. The method in brief:
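Reporter mRNA induction in HepG2 is measured 24 h after dosing, using transiently transfected multiplexed cis-regulated reporter units. Signal comes from capillary electrophoresis of labelled RT-PCR products, with DMSO as negative control.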

A short description of assay [7]: ATG_MRE_CIS: Attagene CIS-FACTORIAL HepG2 Assay for human Metal Responsive Element (MRE) (AID 2282954). The conditions noted are these: HepG2 MRE cis-reporter transcription, Attagene multiplex; actives raise or lower the signal. The method in brief: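 Endogenous MRE-dependent transcription read as reporter mRNA in transiently transfected human HepG2 cells at 24 h. RNA reverse-transcribed, PCR-amplified, labelled and resolved by capillary electrophoresis; gain or loss relative to DMSO.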

A short description of assay [8]: ATG_PBREM_CIS: Attagene CIS-FACTORIAL HepG2 Assay for human Phenobarbital-responsive Enhancer Module (PBREM) (AID 2282955). The conditions noted are these: HepG2 PBREM cis-reporter, Attagene multiplexed transcription; actives raise or lower the signal. The method in brief:
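Transfected liver-derived HepG2 cells exposed 24 h; PBREM reporter transcript quantified via RT-PCR and capillary electrophoresis, with activity in either direction referenced to DMSO.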

The target in assay [9] is Paired box protein Pax-6 (Homo sapiens) (UniProt P26367). Nature of the assay: ATG_Pax6_CIS: Attagene CIS-FACTORIAL HepG2 Assay for human Paired Box 6 (PAX6) (AID 2282956). The conditions noted are these: HepG2 CIS-FACTORIAL PAX6 reporter transcription, RNA readout; actives raise or lower the signal. The procedure, abridged: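 Read-out is reporter transcript level, measured by RT-PCR with fluorescent primer extension and capillary electrophoresis after 24 h dosing of transfected HepG2 cells. Activity in either direction fitted relative to DMSO control.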

Assay [10] is described as follows: ATG_PXRE_CIS: Attagene CIS-FACTORIAL HepG2 Assay for human Pregnane X Receptor Element (PXRE) (AID 2282957). The conditions noted are these: HepG2 Attagene CIS-FACTORIAL PXRE reporter, mRNA; actives raise or lower the signal. The method in brief: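 Endogenous transcription factor activity in HepG2 was gauged through induction of reporter mRNA driven by a cis-regulating promoter element, sampled 24 h post-treatment. Activity was fitted in both directions against DMSO negative control.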

The nature of assay [11]: ATG_PPRE_CIS: Attagene CIS-FACTORIAL HepG2 Assay for human Peroxisome Proliferator-activated Response Element (PPRE) (AID 2282958). The conditions noted are these: HepG2 PPRE cis-element reporter, Attagene transcription factor profiling; actives raise or lower the signal. The method in brief:
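Measured endpoint: PPRE-controlled reporter mRNA, detected by RT-PCR and capillary electrophoresis fluorescence, from transiently transfected HepG2 cells 24 h after dosing. Curves fitted in both directions using DMSO baseline.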

Assay [12] in a line: ATG_RORE_CIS: Attagene CIS-FACTORIAL HepG2 Assay for human RAR-related Orphan Receptor Element (RORE) (AID 2282959). The conditions noted are these: HepG2 Attagene cis-factorial RORE reporter, mRNA; actives raise or lower the signal. The procedure, abridged:
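Transiently transfected HepG2 reporter cells were treated 24 h. Reporter transcripts were detected by RT-PCR and capillary electrophoresis, with bidirectional fitting against DMSO.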

Assay [13] is described as follows: ATG_Sox_CIS: Attagene CIS-FACTORIAL HepG2 Assay for human SRY-box transcription factor (SOX) (AID 2282960). The conditions noted are these: HepG2 Attagene cis-factorial SOX reporter, mRNA; actives raise or lower the signal. The procedure, abridged:
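Gain- or loss-of-signal endpoint, fitted bidirectionally with DMSO as negative control. Based on reporter mRNA from transfected HepG2 cells harvested 24 h post-treatment and quantified via RT-PCR and capillary electrophoresis.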

The target of assay [14] is Transcription factor Sp1 (Homo sapiens) (UniProt P08047). Nature of the assay: ATG_Sp1_CIS: Attagene CIS-FACTORIAL HepG2 Assay for human Specificity Protein 1 (Sp1) (AID 2282961). The conditions noted are these: HepG2 Sp1 cis-reporter transcription, actives raise or lower the signal. The procedure, abridged: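 Endpoint reflects endogenous Sp1 transcriptional activity, not an exogenous fusion protein: HepG2 cells with transfected cis-regulated reporters, 24 h dosing, RT-PCR/capillary electrophoresis mRNA read-out, DMSO-normalised bidirectional fit.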

A short description of assay [15]: ATG_SREBP_CIS: Attagene CIS-FACTORIAL HepG2 Assay for human Sterol Regulatory Element Binding (SREBP) (AID 2282962). The conditions noted are these: HepG2 Attagene cis-factorial SREBP reporter, mRNA; actives raise or lower the signal. The method in brief:
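Endogenous SREBP activity read as cis-element-driven reporter transcript in transiently transfected HepG2, 24 h post-dosing; quantified via RT-PCR plus capillary electrophoresis of fluorescent fragments. Gain or loss of signal fitted relative to DMSO baseline.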

Assay [16] concerns the target Signal transducer and activator of transcription 3 (Homo sapiens) (UniProt P40763). The assay is described as follows: ATG_STAT3_CIS: Attagene CIS-FACTORIAL HepG2 Assay for human Signal Transducer and Activator of Transcription 3 (STAT3) (AID 2282963). The conditions noted are these: HepG2, Attagene cis-factorial STAT3 reporter transcription; actives raise or lower the signal. The procedure, abridged:
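Readout is reporter transcript quantified by RT-PCR and capillary electrophoresis, with 6-FAM primer extension and HpaI digestion. Total RNA is taken 24 h after dosing transiently transfected HepG2 carrying cis-regulated reporter units. Bidirectional fit against DMSO.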

The nature of assay [17]: ATG_TA_CIS: Attagene CIS-FACTORIAL HepG2 Assay for human TA Basal Promoter (AID 2282964). The conditions noted are these: HepG2 Attagene CIS-factorial TA basal promoter reporter; actives raise or lower the signal. The method in brief: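 Cis-factorial format in HepG2: reporters report endogenous factors, not chimeric Gal4 fusions. After 24 h treatment, reporter transcripts were measured by RT-PCR-capillary electrophoresis fluorescence, analysed bidirectionally versus DMSO.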

Assay [18] deals with Bile acid receptor (Homo sapiens) (UniProt Q96RI1). Nature of the assay: ATG_IR1_CIS: Attagene CIS-FACTORIAL HepG2 Assay for human Nuclear Receptor Subfamily 1 Group H Member 4 (NR1H4), IR1 submotif (AID 2282946). The conditions noted are these: IR1 reporter transcription, actives raise or lower the signal. The procedure, abridged: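 HepG2 cells transiently transfected with multiplexed cis-element reporter units read endogenous transcription factor activity. After 24 h compound exposure, reporter mRNA was quantified by RT-PCR, fluorescent labelling, HpaI digestion and capillary electrophoresis; bidirectional fitting versus DMSO baseline.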

The nature of assay [19]: ATG_GRE_CIS: Attagene CIS-FACTORIAL HepG2 Assay for human Glucocorticoid Response Elements (GRE) (AID 2282947). The conditions noted are these: HepG2 GRE cis-reporter, Attagene multiplex mRNA; actives raise or lower the signal. The procedure, abridged:
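Reporter transcripts read by RT-PCR with capillary electrophoresis fluorescence after a 24 h chemical exposure of HepG2 cells transiently transfected with multiple cis-element reporter units. Gain or loss fitted against DMSO.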

Transcription factor Sp1 (Homo sapiens), sequence (P08047 whole entry, looked up, the tested form may be a part): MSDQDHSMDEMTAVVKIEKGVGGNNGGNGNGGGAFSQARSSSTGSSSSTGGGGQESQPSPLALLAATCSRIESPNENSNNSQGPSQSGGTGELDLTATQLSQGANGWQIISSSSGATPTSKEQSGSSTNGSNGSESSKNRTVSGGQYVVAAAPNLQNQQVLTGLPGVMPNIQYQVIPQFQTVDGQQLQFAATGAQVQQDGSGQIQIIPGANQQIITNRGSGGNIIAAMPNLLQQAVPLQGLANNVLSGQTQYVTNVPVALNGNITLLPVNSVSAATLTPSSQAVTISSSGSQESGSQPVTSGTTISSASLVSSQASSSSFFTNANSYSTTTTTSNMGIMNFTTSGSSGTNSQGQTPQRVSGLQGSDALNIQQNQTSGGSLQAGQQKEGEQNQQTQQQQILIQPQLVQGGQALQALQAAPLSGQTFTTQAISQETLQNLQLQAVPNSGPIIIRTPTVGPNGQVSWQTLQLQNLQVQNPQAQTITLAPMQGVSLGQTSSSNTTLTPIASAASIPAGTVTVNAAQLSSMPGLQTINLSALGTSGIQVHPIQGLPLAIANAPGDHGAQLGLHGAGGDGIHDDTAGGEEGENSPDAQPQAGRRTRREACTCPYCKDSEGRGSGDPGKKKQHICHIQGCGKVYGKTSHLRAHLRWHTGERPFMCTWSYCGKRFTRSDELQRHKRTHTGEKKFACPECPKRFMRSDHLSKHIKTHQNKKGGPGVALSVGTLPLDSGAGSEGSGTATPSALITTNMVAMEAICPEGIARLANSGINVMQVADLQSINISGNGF
Hepatocyte nuclear factor 6 (Homo sapiens), sequence (Q9UBC0 whole entry, looked up): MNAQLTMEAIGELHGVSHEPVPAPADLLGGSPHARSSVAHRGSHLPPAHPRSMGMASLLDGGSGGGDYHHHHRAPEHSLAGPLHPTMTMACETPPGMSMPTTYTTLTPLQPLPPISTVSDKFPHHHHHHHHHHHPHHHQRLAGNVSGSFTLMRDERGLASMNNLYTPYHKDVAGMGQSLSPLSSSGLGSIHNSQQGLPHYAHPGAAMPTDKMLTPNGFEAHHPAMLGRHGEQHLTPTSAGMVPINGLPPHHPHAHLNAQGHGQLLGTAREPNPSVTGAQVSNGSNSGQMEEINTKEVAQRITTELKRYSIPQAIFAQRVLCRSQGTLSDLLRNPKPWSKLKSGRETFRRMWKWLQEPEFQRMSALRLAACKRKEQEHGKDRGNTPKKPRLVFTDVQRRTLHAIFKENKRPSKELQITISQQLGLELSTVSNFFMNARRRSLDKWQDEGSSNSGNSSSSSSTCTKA
Paired box protein Pax-6 (Homo sapiens), sequence (P26367 whole entry, looked up): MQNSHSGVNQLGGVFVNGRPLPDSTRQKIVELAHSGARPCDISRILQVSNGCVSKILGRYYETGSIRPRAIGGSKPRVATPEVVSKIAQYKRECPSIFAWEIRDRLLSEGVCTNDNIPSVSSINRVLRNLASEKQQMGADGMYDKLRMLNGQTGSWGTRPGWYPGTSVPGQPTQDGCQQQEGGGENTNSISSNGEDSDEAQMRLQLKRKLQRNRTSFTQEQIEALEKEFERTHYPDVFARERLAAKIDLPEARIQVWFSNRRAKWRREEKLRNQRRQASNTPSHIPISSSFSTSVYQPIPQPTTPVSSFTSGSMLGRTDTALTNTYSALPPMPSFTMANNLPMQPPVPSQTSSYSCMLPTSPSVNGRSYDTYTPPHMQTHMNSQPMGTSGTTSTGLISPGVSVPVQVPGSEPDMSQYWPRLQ
Hypoxia-inducible factor 1-alpha (Homo sapiens), sequence (Q16665 whole entry, looked up): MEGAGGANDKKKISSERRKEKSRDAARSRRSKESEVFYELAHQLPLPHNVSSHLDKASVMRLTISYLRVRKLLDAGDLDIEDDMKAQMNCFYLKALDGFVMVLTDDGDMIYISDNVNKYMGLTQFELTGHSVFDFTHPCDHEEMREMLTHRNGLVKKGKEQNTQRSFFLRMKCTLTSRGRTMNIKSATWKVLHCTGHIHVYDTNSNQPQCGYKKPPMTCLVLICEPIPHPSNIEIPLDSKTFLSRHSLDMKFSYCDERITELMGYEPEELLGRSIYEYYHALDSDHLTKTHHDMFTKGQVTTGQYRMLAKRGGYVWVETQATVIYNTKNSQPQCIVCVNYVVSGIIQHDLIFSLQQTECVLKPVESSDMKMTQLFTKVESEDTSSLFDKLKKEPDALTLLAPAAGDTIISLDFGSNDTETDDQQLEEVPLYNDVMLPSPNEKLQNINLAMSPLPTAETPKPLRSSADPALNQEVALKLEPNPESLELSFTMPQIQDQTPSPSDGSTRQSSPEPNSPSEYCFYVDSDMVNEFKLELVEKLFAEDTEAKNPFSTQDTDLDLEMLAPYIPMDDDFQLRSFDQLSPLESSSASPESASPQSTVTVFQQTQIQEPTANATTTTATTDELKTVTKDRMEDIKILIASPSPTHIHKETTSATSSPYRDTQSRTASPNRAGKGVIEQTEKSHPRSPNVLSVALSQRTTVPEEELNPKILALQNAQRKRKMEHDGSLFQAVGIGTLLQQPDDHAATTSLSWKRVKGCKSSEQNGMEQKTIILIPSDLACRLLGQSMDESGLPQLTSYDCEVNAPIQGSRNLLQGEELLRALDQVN
Signal transducer and activator of transcription 3 (Homo sapiens), sequence (P40763 whole entry, looked up): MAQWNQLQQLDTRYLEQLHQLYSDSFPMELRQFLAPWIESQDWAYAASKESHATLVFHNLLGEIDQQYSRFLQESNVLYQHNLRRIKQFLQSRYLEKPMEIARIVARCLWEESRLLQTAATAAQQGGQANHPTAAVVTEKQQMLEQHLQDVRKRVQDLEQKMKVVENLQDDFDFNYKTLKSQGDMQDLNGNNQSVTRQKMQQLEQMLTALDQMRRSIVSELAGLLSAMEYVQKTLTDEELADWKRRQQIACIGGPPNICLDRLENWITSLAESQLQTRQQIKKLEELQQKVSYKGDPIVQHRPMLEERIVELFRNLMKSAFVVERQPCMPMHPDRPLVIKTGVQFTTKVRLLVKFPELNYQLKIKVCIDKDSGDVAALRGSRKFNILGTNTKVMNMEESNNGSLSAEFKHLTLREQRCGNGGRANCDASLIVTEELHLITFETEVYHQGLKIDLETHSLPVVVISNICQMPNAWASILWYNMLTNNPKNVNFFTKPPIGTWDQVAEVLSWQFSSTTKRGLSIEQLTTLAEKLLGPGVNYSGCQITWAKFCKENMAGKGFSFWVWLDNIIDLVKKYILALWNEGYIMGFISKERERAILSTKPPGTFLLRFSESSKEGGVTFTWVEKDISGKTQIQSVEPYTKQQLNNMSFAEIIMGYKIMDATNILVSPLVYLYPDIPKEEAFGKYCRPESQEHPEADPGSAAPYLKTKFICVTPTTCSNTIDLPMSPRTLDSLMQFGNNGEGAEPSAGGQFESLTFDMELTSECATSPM
Heat shock factor protein 1 (Homo sapiens), sequence (Q00613 whole entry, looked up): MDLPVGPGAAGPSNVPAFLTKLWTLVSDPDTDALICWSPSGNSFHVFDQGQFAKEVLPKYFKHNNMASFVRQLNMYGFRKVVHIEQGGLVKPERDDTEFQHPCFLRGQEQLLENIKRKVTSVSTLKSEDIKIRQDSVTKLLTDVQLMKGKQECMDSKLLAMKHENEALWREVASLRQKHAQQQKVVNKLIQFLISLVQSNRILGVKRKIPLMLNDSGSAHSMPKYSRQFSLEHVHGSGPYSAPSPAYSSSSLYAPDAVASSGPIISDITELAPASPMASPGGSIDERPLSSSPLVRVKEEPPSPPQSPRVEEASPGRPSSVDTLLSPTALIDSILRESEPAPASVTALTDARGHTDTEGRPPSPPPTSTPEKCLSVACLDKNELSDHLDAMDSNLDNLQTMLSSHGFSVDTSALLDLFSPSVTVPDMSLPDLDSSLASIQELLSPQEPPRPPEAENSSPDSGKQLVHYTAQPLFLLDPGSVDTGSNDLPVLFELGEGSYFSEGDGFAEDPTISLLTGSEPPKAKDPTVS
Bile acid receptor (Homo sapiens), sequence (Q96RI1 whole entry, looked up): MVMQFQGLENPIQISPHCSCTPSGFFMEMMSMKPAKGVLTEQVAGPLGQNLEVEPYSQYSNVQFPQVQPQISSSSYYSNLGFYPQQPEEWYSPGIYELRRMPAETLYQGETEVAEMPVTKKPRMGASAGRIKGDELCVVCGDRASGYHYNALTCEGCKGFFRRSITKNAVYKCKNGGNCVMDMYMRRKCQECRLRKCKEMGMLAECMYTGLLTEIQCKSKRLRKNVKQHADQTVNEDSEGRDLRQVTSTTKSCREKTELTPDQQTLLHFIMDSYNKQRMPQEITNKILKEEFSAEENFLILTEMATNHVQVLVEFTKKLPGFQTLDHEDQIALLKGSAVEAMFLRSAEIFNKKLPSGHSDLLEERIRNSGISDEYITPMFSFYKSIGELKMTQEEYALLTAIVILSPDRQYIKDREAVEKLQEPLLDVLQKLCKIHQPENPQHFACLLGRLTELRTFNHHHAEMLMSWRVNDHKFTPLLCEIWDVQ

As for `COc1c(Cl)ccc(Cl)c1C(=O)O`, the outcome in assay [1], in assay [2], in assay [3], in assay [4], in assay [5] and in [6] was inactive. In addition, the call in assay [7], in assay [8], in [9], in assay [10], in assay [11] and in assay [12] was inactive. The result in assay [13], in [14], in assay [15], in assay [16] and in assay [17] was inactive.

The term AC50 denotes the concentration at which the activity in the assay is half-maximal. Regarding `CCOC(=O)C(C)Oc1ccc(Oc2cnc3cc(Cl)ccc3n2)cc1` (configuration not stated), the result in assay [18], in assay [19], in [1], in [2], in assay [3] and in assay [4] was inactive. For the same molecule, the molecule was called inactive in [5], in [7], in assay [8], in assay [9], in assay [11] and in assay [12]. In addition, the outcome in [13], in assay [14], in assay [15], in [16] and in assay [17] was inactive. Further, the AC50 in assay [10] is 35.1 µM (active).

For `COC(=O)c1ccc(I)cc1S(=O)(=O)NC(=O)Nc1nc(C)nc(OC)n1`, the call in assay [19], in assay [1], in assay [2], in assay [3], in assay [4] and in assay [5] was inactive. The call in assay [6], in assay [7], in [8], in assay [9], in assay [12] and in [13] was inactive. Also, the molecule was classed as inactive in assay [14], in assay [15], in assay [16] and in assay [17]. Also, the AC50 in assay [10] is 50 µM (active).

Take `CCC(C)OC(=O)N1CCCCC1CCO` (configuration not stated): the molecule was called inactive in assay [18], in [1], in assay [2], in assay [3], in assay [4] and in [5]. Moreover, the outcome in assay [6], in assay [7], in assay [8], in assay [9], in assay [11] and in [12] was inactive. Also, the result in assay [13], in assay [14], in [15], in assay [16] and in assay [17] was inactive. For the same molecule, in assay [10], the AC50 was 20.7 µM (active) and 15 µM (active).

Turning to `CCCOC(=O)c1ccc(C(=O)OCCC)nc1`, the outcome in assay [18], in assay [19], in assay [1], in [2], in [3] and in assay [4] was inactive. Besides, the outcome in [5], in assay [6], in assay [7], in assay [8], in [9] and in assay [10] was inactive. The call in [13], in [14], in assay [15], in [16] and in assay [17] was inactive. In addition, in [11], the AC50 is 23.1 µM (active).

Turning to `CCC(O)=C1C(=O)CC(C(=O)O)CC1=O` (configuration not stated), the outcome in assay [18], in assay [19], in assay [1], in assay [2], in assay [3] and in assay [4] was inactive. The call in [5], in assay [6], in [7], in assay [8], in [9] and in [10] was inactive. The result in assay [11], in assay [12], in [13], in [14], in [15] and in [16] was inactive. Further, in assay [17], the molecule was classed as inactive.

Source of the values: PubChem BioAssay (EPA / NIEHS).
